Laboratory results published in PubChem BioAssay AID651956 (Broad Institute, 2012).
Measured potencies and affinities stand elsewhere. Results filed as inconclusive are left out. Activity calls are given as the source filed them.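 The calls were made as follows: active = in every test run, a fitted half-maximal concentration for signal decrease at or below twice the highest tested concentration; inconclusive = runs disagree, flat 30 to 70% decrease, or poor fit; inactive = the rest.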

Test: miR-122 activators in hepatoma reporter cells, dose response, cell-based, Huh7 psiCHECK-miR122, Renilla luciferase, cherry-picked (AID 651956);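 also: Renilla luciferase from a miR-122 sensor reporter so lower signal means miR-122 activation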
Conditions: 48 h; series mostly up to 35 µM

outcome, inactive:
C[C@@H]1CN([C@@H](C)CO)S(=O)(=O)c2ccc(C3=CCCCC3)cc2O[C@@H]1CN(C)C(=O)Nc1ccc2c(c1)OCO2
COC(=O)C[C@@H]1CC[C@@H]2[C@H](COc3ccc(NS(=O)(=O)c4ccc(F)cc4)cc3C(=O)N2C)O1
CN1C(=O)c2cc(NC(=O)Nc3ccccc3F)ccc2OC[C@@H]2O[C@@H](CC(=O)NCc3ccc(-c4ccccc4)cc3)CC[C@@H]21
Cc1nn(C)cc1NC(=O)C[C@H]1CC[C@H]2[C@H](COc3ccc(NC(=O)c4cccc(F)c4)cc3C(=O)N2C)O1
COc1ccc(-c2c(-c3ccccc3)c(C(=O)C(=O)NCCCN(C)C)n3ccc4cc(OC)c(OC)cc4c23)cc1OC
CCCCc1cc(=O)oc2cc(C)cc(OC(C)C(=O)O)c12 (stereo not drawn)
CNC(=O)C[C@@H]1CC[C@H]2[C@@H](COc3ccc(NC(=O)c4ccc(C(F)(F)F)cc4)cc3C(=O)N2C)O1
COCCN(C[C@H]1[C@@H](c2ccccc2)[C@H](CO)N1C(=O)C1CCC1)C(C)=O
COCC(=O)Nc1ccc2c(c1)C(=O)N(C)[C@@H]1CC[C@H](CC(=O)Nc3cn(C)nc3C)O[C@H]1CO2
CN1C(=O)c2cc(NC(=O)c3cccs3)ccc2OC[C@@H]2O[C@H](CC(=O)NCC(F)(F)F)CC[C@H]21
Oc1ccc(/C=N/Nc2nccnc2Cl)c(O)c1
CN1C(=O)c2cc(NC(=O)c3cccs3)ccc2OC[C@@H]2O[C@@H](CC(=O)NCCN3CCCCC3)CC[C@@H]21
CCCNC(=O)C[C@H]1CC[C@@H]2[C@@H](COc3ccc(NC(=O)c4ccc5c(c4)OCO5)cc3C(=O)N2C)O1
O=C(Nc1ccc(F)cc1)N1C[C@@H]2[C@H](c3ccccc31)[C@H](CO)N2C(=O)Cc1ccccc1
Cc1cc2n(n1)C(c1cn(-c3ccccc3)nc1C)Nc1c(C)cccc1-2 (stereo not drawn)
O=C(COc1cccc2ccccc12)Nc1nc2ccccc2[nH]1
COC(=O)C[C@@H]1CC[C@H]2[C@@H](COc3ccc(NC(=O)c4ccc(F)c(F)c4)cc3C(=O)N2C)O1
COCC(=O)Nc1ccc2c(c1)C(=O)N(C)[C@@H]1CC[C@@H](CC(=O)OC)O[C@@H]1CO2
CCC(=O)NC[C@H]1[C@H](c2ccc(C3=CCCC3)cc2)[C@H](CO)N1C(C)=O
COc1ccc(NC(=O)Cn2nnc(C(=O)NCc3ccccc3OC)c2N)cc1Cl
NS(=O)(=O)c1ccc(Nc2nc(-c3cccnc3)cs2)cc1
CCCCNC(=O)Nc1nnc(-c2ccc(OCC)cc2)o1
Cc1ccc(C(=O)n2nc(-c3ccccc3)nc2NCc2ccco2)cc1
CCc1nc2sc(C)c(C)c2c(=O)n1CCO
O=C(c1ccccc1)N1C[C@H]2[C@@H](c3ccccc31)[C@@H](CO)N2C(=O)CN1CCOCC1
Cc1ccc(Nc2c(-c3ccccn3)nc3cc(C)ccn23)cc1
CNC(=O)C[C@H]1CC[C@@H]2[C@H](COc3ccc(NC(=O)NC(C)C)cc3C(=O)N2C)O1
CCCC(=O)Nc1ccc2c(c1)C(=O)N(C)[C@H]1CC[C@@H](CC(=O)NCCN3CCCCC3)O[C@H]1CO2
CN1C(=O)c2cc(NC(=O)c3cccs3)ccc2OC[C@H]2O[C@@H](CC(=O)NCCN3CCCCC3)CC[C@H]21
CC(C)C(=O)Nc1ccc2c(c1)C(=O)N(C)[C@@H]1CC[C@@H](CC(=O)NCCc3ccccc3)O[C@H]1CO2
COC(=O)C[C@H]1CC[C@H]2[C@H](COc3ccc(NC(=O)c4cscn4)cc3C(=O)N2C)O1
COc1ccc(CN2CCc3c([nH]c4ccccc34)C2)c(OC)c1C
CC(=O)N1[C@H](CN(C)S(=O)(=O)c2ccccc2)[C@H](c2ccccc2)[C@@H]1CO
COCC(=O)NC[C@H]1[C@@H](c2ccc(C3=CCCC3)cc2)[C@H](CO)N1C(=O)C1CC1
CCCCCn1c(=O)[nH]c2cc(C(=O)NCCN3C(C)CCCC3C)ccc2c1=O (stereo not drawn)
CCOC(=O)CSc1nnnn1-c1cccc2ccccc12
N#Cc1cccc(NC(=O)Nc2cccs2)c1
COc1ccccc1C#Cc1ccc2c(c1)O[C@H](CN(C)Cc1cccnc1)[C@H](C)CN([C@@H](C)CO)S2(=O)=O
